Compounds with a hit are over-represented: about 21% of the library has one in this group of screens.
Cycloheximide cs – counter-screen for Shiga toxin inhibitors: cycloheximide protein synthesis inhibition; actives 12% (n = 300,000); max response, %; cell reporter, cycloheximide protein synthesis inhibition counterscreen; in the data active = max response mostly above about 13%, no sharp cut-off; inactive = mostly below about 14%; note: read at 38.3 µM for the half of the compounds with a filed dose; 0% is about no effect
NS1 function inh – inhibitors of influenza NS1 protein function; AID 2326; Potency, µM (titrated, usually from 46.1 µM), for inactives: top-dose activity, positive = more growth; actives 0.4% (n = 270,000); calls by dose curve; note: potency is the fitted concentration of half-maximal effect; actives are rising curves; nearly all actives have a fitted effect of over 50% in size
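A cell-based growth assay was used: compounds that relieve NS1-induced slow growth of budding yeast raise OD600. Assay medium was yeast nitrogen base with ammonium sulphate and -URA supplement, pH 6.0, with 2% galactose.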
Pf growth 48h – inhibits P. falciparum growth in the first generation, 48 h; actives 5.9% (n = 310,000); P. falciparum luciferase growth in erythrocytes, 48 h; AID 504832; Potency, µM (top dose mostly 28.7 µM), inactives show at the top dose activity change, negative = inhibition, hits mostly inhibitors; note: potency is the fitted concentration of half-maximal effect; % is set by controls: 0 for no effect and ±100 for the full control effect
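Luciferase-expressing P. falciparum in infected erythrocytes (2% hematocrit, 0.1% parasitemia final) in RPMI 1640/0.5% Albumax were exposed to compound for 48 hours at 37 C, 5% CO2; growth read as luminescence.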
Sm TGR block – inhibitors of Schistosoma mansoni thioredoxin glutathione reductase. Q962Y6. purified TGR, DTNB reduction, TNB absorbance 405 nm. Potency, µM (highest dose often 114 µM), for the others: top-dose activity change, negative = inhibition, hits mostly inhibitors. actives 3% (n = 360,000). AID 485364; note: potency is the fitted concentration of half-maximal effect; % is set by controls: 0 for no effect and ±100 for the full control effect; nearly all actives have a fitted effect of over 60% in size
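First, TGR (20 nM dispensed) and NADPH were mixed with compound. Second, a 15 min room-temperature incubation followed. Third, further NADPH and then DTNB were added to start the reaction. Finally, TNB absorbance was monitored kinetically.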
Pf growth 96h – P. falciparum growth inhibition at 96 hours; P. falciparum luciferase reporter growth, 96 h; Potency, µM (highest dose often 28.7 µM), without a hit: at the highest dose activity change, negative = inhibition, most hits filed as inhibitors; actives 6.9% (n = 320,000); AID 504834; note: potency is the fitted concentration of half-maximal effect; % is set by controls: 0 for no effect and ±100 for the full control effect
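P. falciparum expressing integrated firefly luciferase, in erythrocytes at 2% hematocrit, 0.05% parasitemia, incubated with compounds 96 h at 37 C, 5% CO2. Growth inhibition read as loss of luminescence; two-generation exposure targets delayed-death apicoplast inhibitors.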
Shiga toxin inh – inhibitors of Shiga toxin in Vero cells; Vero cells, Shiga toxin protein synthesis inhibition reporter; inhibition, % at 38.7 µM; actives 9.2% (n = 290,000); AID 2315; in the data active = inhibition mostly above about 28%, no sharp cut-off; inactive = mostly below about 43%; note: 0% is about no effect
An asterisk follows results filed as active; i = inactive; ? = inconclusive; . = not tested or not shown; [ ] = dose if it differs, or a comment. Unless noted, calls come from the whole dose curve; as a rule, active = well fitted curve in the direction sought with a large enough effect; inconclusive = small, poorly fitted or top-dose-only effect, or another doubt; inactive = no such curve, though single readings can be large; an effect the other way counts as inactive or inconclusive.

SMILES	Cycloheximide cs	NS1 function inh	Pf growth 48h	Sm TGR block	Pf growth 96h	Shiga toxin inh
COCCn1nnnc1C(c1ccccc1)N1CCN(c2ccccc2)CC1 (centres undefined)	-2.5	2.9%	-26.7%	-17.7%	?	-10.7
COC(=O)C1CC(c2ccc(Cl)cc2)=NO1 (centres undefined)	-4.0	.	2.1%	-3.8%	-1.5%	-15.8
COC(=O)c1ccc(COc2ccc(-c3nn[nH]n3)cc2)cc1	-2.5	-12.2%	-7.1%	8.5%	61.8%	-8.9
CCOC(=O)C1=C(CC)OC(N)=C(C#N)C1c1ccsc1 (centres undefined)	3.4	1.7%	-6.7%	-4.1%	13.1µM*	-8.0
O=C(O)c1cccc(N=Nc2c(S(=O)(=O)O)ccc3c2C(=O)c2ccccc2C3=O)c1O	.	13.1%	.	.	.	.
CCN(CCCNC(=O)CNC(=O)c1nn(-c2ccc(OC)c(OC)c2)c(=O)c2ccccc12)c1ccccc1	-1.7	4.5%	11.7µM*	-1.3%	?	-2.5
O=C(CCCn1c(SCC(=O)c2ccc(O)c(O)c2)nc2ccccc2c1=O)NCC1CCCO1 (centres undefined)	0.9	-5.6%	9.28µM*	0.0%	?	-12.7
O=C(CN1C(=O)NC2(CCCC2)C1=O)Nc1nc2c(F)cc(F)cc2s1	.	.	1.0%	-4.9%	32.1%	.
COc1ccc(OC)c(-c2cc(C(=O)N3CCN(c4ncccn4)CC3)c3ccccc3n2)c1	-2.8	-8.8%	?	-13.5%	?	11.9
O=C(CCCOc1ccccc1)N1CCN(c2ccc(F)cc2)CC1	24.4*	-58.2%	.	-11.2%	11.7µM*	111.6
C[C@]1(c2ccccc2)OC(C(=O)O)=CC1=O	.	.	-7.6%	.	9.7%	.
Cc1ccc(Nc2nnc(SCC(=O)c3c(N)n(C4CC4)c(=O)[nH]c3=O)s2)cc1C	.	.	-22.5%	-8.9%	?	.
COc1ccc(-c2cc(C(F)(F)F)n3nc(C(=O)OC(C)C)cc3n2)cc1	.	.	.	-1.8%	.	.
S=c1[nH]c2ccccc2[nH]1	-3.9	9.0%	5.4%	.	-2.7%	14.9
O=C(NCCCn1ccnc1)c1ccc(Br)o1	-3.0	4.2%	.	0.2%	19.9%	18.1
COCc1cc(C)nc(Sc2nc3c(c(=O)n(C)c(=O)n3C)n2C)c1C#N	43.8	3.8%	?	?	-51.4%	-6.3
Cc1cc(Cl)c(S(=O)(=O)NCC2CCCO2)cc1OCC(=O)NC1CCCCC1 (centres undefined)	-4.1	-4.9%	.	5.4%	5.86µM*	9.3
Nc1ccc(C#Cc2ccc3c(=O)c4ccccc4oc3c2)cc1	36.7*	9.3%	76.1%	?	-12.8%	28.2*
O=C(CC1CCCC1)Nc1cccc(Br)c1	16.9*	-37.0%	3.3%	7.2%	-13.6%	56.4*
CCCCCCCC/C=C\CCCCCCCCN	.	.	-2.0%	.	-1.5%	.
O=C(Nc1ccc2c(c1)CCC2)c1ccccc1Br	33.5*	-8.3%	64.6%	-1.1%	i	62.8*
Cc1nn(-c2ccc([N+](=O)[O-])cc2)c2c1C(c1cccc(Br)c1)N1C(=N2)C(=O)Nc2ccccc21 (centres undefined)	-1.3	20.6%	1.31µM*	-8.8%	1.04µM*	-3.6
Cc1cc(C)c(C(=O)COC(=O)CCNS(=O)(=O)c2c(Cl)cccc2Cl)cc1C	-4.3	?	-5.6%	-4.7%	-8.7%	-2.1
COc1ccc(/C(N)=N/OC(=O)Cc2ccc(OC)c(OC)c2)cc1	17.8	-64.1%	?	-4.2%	?	25.9
CCCNC(=O)COC(=O)/C=C/c1ccc(C)o1	1.8	.	11.6%	39.8µM*	30.9%	-1.8
COc1cccc(CC(Cc2nc3ccccc3[nH]2)c2nc3ccccc3[nH]2)c1 (centres undefined)	35.1*	.	-24.6%	-5.9%	?	29.5
CC(=O)N[C@@H](Cc1c[nH]c2ccccc12)C(=O)NCCc1ccc(S(N)(=O)=O)cc1	-8.9	-3.8%	-10.7%	-3.2%	7.2%	12.1
CCCCCC(=O)Nc1ccc2ccccc2c1	50.0*	3.9%	66.2%	-2.1%	82.7%	60.5*
COc1cccc(C2CC(c3ccc(C)cc3)=NN2C(=O)c2ccccc2F)c1OC (centres undefined)	9.4	7.5%	5.22µM*	1.4%	4.15µM*	-5.4
CNC(=O)COC(=O)/C=C/c1ccco1	-5.1	2.5%	-4.4%	25.1µM*	10.7%	-3.1
